According to the supplement of paper PMC11732987, “Enantioselective OTUD7B fragment discovery through chemoproteomics screening and high-throughput optimisation” (Communications Chemistry, 2025):

Experiments:
Experiment in all cases: log2 ratio of Biotin-Ahx-Ub-VS probe labelling (fragment/DMSO); higher = less target engagement (more negative = stronger competition), active = hit call of the paper (q ≤ 0.05, log2 ratio ≤ -1)
Conditions in all cases: compound concentration: 200 uM; treatment time: 3 h
[1] = biological target: T1, USP42 (UniProt Q9H9J4)
T1 sequence (whole entry): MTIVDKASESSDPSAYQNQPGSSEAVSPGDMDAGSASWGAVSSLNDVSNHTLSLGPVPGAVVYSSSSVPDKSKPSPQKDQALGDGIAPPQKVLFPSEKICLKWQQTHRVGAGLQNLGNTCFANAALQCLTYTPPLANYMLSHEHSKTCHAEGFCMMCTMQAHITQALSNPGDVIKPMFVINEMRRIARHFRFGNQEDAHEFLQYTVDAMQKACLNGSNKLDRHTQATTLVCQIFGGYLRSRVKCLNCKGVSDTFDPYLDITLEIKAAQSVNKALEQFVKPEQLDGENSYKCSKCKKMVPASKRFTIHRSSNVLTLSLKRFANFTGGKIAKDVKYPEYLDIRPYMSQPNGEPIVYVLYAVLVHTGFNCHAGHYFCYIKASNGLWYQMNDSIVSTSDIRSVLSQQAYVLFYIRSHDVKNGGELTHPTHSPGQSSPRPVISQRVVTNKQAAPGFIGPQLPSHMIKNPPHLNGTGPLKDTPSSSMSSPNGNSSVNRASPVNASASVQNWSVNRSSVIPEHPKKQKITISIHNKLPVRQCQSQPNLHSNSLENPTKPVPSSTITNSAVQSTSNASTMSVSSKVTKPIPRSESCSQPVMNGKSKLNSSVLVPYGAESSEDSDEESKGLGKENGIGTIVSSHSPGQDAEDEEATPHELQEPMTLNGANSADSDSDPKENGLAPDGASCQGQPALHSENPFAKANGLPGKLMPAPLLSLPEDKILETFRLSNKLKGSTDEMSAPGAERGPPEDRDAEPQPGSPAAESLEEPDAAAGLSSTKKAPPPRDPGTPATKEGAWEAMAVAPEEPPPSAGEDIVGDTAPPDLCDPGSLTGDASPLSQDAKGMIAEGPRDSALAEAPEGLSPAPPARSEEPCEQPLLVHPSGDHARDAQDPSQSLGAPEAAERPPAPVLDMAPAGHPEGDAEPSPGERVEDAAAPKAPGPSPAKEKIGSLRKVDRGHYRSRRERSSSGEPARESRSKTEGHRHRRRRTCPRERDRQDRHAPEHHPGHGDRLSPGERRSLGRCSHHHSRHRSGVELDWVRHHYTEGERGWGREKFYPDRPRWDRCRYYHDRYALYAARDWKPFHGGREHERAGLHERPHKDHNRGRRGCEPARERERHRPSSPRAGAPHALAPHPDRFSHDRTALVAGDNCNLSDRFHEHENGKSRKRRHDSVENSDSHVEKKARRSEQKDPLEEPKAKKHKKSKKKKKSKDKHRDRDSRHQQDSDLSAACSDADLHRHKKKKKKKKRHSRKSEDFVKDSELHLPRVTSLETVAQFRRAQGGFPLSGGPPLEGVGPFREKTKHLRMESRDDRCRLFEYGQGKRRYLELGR
Outline: (§1)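 The table lists average log2 ratios of fragment over vehicle, from an unpaired t-test on global-median-normalised Spectronaut label-free quantities. Proteins with ≥2 unique peptides were used. Samples were HEK293T lysate (495 µg) treated in triplicate with fragment at 200 µM or vehicle for 3 h, then with Biotin-Ahx-Ub-VS (0.5 µM final) for 1 h, with labelled DUBs NeutrAvidin-enriched and run by diaPASEF LC-MS/MS.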

[2] = biological target: USP46 (UniProt P62068)
Outline: as §1

[3] = biological target: T2, USP47 (UniProt Q96K76)
T2 sequence (whole entry): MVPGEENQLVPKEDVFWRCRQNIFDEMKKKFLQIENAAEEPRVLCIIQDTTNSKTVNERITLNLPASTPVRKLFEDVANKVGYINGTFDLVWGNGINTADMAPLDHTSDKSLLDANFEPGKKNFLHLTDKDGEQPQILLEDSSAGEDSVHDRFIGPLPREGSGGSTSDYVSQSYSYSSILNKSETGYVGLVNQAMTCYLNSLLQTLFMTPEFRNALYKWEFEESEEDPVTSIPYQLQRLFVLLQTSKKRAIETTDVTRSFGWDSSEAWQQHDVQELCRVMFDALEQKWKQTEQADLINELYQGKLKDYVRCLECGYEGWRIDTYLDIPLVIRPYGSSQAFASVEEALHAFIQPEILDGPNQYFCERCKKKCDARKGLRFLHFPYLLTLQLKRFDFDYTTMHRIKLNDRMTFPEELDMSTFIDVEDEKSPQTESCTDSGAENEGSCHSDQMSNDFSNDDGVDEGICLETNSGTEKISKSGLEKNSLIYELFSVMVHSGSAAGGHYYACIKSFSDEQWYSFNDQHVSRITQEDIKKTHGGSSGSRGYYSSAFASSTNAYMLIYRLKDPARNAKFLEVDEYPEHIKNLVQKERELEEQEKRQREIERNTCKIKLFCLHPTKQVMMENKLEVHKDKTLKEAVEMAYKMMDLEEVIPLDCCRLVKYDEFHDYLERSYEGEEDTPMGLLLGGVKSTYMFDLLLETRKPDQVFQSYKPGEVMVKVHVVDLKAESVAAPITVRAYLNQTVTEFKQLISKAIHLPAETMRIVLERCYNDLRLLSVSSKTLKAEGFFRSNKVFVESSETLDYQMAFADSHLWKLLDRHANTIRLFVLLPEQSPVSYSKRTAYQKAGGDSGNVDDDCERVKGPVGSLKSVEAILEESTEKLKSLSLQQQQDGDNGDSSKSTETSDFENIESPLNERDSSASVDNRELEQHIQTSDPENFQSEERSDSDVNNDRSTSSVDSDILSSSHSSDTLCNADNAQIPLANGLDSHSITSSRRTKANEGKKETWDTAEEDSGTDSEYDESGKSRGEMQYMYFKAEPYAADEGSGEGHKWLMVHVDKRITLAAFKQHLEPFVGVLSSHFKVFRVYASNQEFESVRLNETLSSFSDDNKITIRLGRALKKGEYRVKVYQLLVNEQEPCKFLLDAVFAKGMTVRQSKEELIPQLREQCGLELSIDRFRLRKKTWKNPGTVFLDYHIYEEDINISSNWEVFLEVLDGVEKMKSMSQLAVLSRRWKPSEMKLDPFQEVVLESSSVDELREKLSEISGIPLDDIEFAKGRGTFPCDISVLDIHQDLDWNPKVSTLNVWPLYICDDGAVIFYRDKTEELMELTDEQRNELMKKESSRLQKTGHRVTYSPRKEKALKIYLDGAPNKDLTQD
Outline: as §1

[4] = biological target: T3, USP48 (UniProt Q86UV5)
T3 sequence (whole entry): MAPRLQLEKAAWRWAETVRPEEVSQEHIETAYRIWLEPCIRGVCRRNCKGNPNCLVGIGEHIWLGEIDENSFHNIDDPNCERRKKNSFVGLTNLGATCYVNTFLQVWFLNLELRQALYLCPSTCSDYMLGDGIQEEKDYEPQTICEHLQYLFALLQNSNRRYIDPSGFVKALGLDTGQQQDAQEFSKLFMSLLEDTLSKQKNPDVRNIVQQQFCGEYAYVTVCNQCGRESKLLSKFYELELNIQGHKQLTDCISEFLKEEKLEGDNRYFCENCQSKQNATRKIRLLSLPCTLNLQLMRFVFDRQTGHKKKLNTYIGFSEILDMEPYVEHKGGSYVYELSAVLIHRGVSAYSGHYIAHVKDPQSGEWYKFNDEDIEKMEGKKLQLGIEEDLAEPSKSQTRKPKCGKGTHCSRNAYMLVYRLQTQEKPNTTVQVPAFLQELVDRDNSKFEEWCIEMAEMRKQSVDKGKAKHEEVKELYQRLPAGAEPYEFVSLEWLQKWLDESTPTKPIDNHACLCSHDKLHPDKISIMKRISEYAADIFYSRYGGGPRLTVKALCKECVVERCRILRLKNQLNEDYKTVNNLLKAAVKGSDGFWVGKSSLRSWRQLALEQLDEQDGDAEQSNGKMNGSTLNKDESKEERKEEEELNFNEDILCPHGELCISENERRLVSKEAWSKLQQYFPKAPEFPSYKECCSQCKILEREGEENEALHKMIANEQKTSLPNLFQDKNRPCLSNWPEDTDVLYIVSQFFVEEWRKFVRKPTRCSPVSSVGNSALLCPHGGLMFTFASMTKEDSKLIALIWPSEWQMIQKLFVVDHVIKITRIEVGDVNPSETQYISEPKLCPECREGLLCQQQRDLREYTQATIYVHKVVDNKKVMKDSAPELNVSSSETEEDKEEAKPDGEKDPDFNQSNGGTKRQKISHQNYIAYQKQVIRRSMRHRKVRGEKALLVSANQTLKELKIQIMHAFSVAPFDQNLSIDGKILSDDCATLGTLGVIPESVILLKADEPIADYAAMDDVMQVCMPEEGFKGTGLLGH
Outline: as §1

[5] = biological target: T4, USP5 (UniProt P45974)
T4 sequence (whole entry): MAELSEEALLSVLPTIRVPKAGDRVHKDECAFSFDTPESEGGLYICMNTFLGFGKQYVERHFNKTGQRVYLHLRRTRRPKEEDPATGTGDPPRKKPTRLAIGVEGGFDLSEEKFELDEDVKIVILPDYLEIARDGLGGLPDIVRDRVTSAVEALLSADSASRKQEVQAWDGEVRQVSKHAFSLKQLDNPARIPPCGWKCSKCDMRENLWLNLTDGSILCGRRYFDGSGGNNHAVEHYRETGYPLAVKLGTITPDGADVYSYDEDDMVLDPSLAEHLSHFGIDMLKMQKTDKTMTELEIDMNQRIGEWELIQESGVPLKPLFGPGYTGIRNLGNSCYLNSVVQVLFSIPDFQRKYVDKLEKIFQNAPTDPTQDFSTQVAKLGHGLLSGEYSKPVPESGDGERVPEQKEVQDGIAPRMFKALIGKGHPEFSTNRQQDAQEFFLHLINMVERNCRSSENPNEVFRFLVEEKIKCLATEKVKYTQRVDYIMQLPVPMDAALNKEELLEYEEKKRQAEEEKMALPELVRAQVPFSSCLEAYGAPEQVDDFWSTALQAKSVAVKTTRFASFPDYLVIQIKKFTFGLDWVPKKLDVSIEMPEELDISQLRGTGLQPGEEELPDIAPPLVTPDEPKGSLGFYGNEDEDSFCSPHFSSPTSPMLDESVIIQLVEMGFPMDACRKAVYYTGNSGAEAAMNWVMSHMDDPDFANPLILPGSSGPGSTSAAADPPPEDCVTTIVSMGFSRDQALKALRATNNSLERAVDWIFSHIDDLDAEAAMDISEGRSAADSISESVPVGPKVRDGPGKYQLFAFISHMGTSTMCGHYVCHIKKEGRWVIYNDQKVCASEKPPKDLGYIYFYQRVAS
Outline: as §1

[6] = biological target: USP54 (UniProt Q70EL1)
Outline: as §1

[7] = biological target: USP7 (UniProt Q93009)
Outline: as §1

[8] = biological target: T5, USP8 (UniProt P40818)
T5 sequence (whole entry): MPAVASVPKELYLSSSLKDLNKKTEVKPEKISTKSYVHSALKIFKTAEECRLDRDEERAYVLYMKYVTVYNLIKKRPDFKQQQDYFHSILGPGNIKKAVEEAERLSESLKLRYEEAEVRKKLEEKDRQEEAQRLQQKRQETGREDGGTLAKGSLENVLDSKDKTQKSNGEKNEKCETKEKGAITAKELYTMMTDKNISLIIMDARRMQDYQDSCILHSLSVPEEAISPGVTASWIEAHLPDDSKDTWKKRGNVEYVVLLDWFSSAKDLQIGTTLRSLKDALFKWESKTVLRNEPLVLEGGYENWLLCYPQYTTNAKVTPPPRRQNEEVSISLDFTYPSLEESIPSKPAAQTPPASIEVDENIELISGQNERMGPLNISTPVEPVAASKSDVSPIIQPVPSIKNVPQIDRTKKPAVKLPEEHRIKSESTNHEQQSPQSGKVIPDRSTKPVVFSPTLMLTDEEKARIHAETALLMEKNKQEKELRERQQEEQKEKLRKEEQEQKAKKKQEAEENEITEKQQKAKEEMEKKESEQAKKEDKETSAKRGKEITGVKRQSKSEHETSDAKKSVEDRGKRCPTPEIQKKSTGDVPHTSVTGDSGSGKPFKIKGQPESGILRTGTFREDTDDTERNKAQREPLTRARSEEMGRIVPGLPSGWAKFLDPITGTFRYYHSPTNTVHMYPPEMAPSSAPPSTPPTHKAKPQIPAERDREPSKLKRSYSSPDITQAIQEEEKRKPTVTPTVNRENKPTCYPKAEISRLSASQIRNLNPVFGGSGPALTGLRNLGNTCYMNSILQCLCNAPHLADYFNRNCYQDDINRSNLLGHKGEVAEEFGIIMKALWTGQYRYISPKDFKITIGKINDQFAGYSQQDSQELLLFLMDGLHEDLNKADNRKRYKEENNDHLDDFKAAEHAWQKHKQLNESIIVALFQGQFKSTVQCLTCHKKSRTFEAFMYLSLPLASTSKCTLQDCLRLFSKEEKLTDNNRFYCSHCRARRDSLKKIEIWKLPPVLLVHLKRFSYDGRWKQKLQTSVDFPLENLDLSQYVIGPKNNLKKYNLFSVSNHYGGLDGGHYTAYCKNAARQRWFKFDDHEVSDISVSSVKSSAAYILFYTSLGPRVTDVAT
Outline: as §1

[9] = biological target: USP9X (UniProt Q93008)
Outline: as §1

[10] = biological target: UniProt O00487
Outline: as §1

Measured: log2 ratio of Biotin-Ahx-Ub-VS probe labelling

USP46, sequence (P62068 whole entry): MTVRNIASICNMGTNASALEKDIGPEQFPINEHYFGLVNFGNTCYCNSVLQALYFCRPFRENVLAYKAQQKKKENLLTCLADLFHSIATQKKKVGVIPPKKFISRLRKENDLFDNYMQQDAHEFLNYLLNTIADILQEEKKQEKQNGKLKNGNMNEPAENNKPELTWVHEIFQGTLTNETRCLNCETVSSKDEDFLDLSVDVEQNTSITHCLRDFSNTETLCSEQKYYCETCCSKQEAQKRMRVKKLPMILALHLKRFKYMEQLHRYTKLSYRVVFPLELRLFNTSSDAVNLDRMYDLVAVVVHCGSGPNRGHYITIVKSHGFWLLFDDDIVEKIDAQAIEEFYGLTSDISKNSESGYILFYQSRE
USP54, sequence (Q70EL1 whole entry): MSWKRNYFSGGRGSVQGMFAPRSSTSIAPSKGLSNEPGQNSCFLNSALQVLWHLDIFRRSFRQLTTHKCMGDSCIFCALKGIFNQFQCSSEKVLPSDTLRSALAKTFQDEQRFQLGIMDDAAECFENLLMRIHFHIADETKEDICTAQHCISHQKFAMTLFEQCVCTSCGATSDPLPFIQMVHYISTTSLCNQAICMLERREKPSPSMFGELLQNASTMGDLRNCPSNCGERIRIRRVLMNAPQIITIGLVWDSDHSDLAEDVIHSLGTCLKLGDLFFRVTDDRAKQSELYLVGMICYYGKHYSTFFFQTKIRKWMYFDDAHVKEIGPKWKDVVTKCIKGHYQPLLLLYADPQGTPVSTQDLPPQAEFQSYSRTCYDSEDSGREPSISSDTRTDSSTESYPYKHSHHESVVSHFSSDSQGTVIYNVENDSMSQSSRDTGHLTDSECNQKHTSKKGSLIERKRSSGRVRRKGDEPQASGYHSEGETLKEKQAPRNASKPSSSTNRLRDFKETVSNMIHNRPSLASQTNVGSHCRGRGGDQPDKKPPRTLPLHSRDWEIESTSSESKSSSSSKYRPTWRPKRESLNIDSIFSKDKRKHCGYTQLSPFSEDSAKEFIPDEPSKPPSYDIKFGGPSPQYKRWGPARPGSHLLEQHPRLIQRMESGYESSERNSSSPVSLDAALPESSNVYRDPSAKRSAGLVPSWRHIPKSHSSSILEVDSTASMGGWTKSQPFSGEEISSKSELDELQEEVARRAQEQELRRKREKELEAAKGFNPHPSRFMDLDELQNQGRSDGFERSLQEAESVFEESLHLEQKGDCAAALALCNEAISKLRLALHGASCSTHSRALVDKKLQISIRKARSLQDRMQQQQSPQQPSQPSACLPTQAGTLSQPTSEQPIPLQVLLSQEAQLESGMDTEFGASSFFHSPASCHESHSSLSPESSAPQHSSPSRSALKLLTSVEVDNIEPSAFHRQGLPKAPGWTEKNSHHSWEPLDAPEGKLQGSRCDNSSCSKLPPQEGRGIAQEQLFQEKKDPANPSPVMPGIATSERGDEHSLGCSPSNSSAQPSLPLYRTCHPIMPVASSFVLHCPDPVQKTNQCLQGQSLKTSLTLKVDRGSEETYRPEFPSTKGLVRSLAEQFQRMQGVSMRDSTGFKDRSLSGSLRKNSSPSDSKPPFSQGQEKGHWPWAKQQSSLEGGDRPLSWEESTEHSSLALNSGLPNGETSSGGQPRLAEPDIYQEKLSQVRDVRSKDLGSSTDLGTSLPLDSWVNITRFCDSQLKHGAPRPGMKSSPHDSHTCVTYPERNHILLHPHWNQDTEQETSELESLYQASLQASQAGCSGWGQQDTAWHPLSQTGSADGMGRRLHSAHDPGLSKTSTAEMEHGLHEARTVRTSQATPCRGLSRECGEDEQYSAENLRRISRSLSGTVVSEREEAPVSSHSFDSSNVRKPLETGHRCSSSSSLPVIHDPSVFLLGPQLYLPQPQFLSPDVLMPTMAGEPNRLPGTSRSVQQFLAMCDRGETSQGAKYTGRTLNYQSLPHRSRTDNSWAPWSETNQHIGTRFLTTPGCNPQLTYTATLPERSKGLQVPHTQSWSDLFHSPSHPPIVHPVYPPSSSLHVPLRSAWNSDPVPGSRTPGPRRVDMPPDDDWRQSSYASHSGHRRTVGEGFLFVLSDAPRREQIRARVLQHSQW
UniProt O00487, sequence (O00487 whole entry): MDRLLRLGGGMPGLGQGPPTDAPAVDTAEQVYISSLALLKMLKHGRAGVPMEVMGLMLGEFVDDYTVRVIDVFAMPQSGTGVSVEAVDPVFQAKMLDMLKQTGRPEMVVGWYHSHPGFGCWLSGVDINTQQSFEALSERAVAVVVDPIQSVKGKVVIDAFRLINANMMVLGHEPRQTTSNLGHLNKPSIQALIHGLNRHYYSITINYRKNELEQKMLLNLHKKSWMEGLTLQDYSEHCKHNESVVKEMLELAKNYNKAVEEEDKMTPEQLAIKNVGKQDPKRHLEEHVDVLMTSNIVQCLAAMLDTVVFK
USP7, sequence (Q93009 whole entry, looked up): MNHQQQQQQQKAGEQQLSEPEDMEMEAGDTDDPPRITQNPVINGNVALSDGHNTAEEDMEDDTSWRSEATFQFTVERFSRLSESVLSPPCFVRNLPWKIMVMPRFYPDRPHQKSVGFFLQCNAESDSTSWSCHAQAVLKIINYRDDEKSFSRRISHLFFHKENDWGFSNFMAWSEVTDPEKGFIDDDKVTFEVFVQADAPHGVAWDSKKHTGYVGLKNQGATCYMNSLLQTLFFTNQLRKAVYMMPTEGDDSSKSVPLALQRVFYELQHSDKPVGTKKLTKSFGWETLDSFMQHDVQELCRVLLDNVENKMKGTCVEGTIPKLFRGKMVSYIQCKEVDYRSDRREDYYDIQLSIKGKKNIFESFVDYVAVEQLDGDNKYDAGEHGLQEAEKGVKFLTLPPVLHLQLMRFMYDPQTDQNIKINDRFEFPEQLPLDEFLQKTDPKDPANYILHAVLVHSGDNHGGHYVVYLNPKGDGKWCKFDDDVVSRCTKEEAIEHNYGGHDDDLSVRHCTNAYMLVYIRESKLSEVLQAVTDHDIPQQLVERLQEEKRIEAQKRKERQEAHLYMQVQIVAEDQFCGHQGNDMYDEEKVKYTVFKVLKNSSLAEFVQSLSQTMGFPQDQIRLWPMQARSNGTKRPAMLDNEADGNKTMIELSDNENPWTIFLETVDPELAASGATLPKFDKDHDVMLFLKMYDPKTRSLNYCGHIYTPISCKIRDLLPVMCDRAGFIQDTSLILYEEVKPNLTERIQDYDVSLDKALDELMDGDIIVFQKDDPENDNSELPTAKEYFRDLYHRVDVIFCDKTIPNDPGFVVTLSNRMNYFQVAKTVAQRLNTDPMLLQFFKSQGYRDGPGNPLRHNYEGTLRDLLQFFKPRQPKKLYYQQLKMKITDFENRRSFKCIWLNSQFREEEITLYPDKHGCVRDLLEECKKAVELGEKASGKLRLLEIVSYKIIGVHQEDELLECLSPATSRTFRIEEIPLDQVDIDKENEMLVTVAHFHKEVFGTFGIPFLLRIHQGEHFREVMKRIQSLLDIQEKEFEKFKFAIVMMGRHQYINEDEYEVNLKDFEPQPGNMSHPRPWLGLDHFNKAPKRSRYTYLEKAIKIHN

O=C(CCl)Nc1ccc(Cl)c(F)c1
inactive: [1] -0.0407 | [2] -0.231 | [3] -0.798 | [4] -0.731 | [5] -0.223 | [6] -0.268 | [7] -0.646 | [8] -0.207 | [9] -0.282 | [10] -0.0232
